Measured values published in PubChem BioAssay (Tox21).
Calls of active or inactive are those of the source. Calls follow the shape of the dose curve; as a rule, active = well fitted curve in the direction sought with a large enough effect in the repeat runs; inconclusive = weak or mixed curves; inactive = flat fitted curve, though single readings scatter.

Assay: qHTS assay to test for compound auto fluorescence at 535 nm (green) in HEK293 cells (AID 720680)
Conditions: green autofluorescence 485/535 nm; series mostly up to 91.3 µM

Row | SMILES | outcome
1 | CC(C)(C)NC[C@H](O)COc1nsnc1N1CCOCC1 | inactive
2 | Cc1ccc([N+](=O)[O-])cc1N | inactive
3 | CC(C)=CCC/C(C)=C/C=O | inactive
4 | O=C(NCC1CCCCN1)c1cc(OCC(F)(F)F)ccc1OCC(F)(F)F (configuration not stated) | inactive
5 | CC1(C)[C@@H](O[C@H]2O[C@H](C(=O)O)[C@@H](O)[C@H](O)[C@H]2O[C@@H]2O[C@H](C(=O)O)[C@@H](O)[C@H](O)[C@H]2O)CC[C@]2(C)[C@H]3C(=O)C=C4[C@@H]5C[C@@](C)(C(=O)O)CC[C@]5(C)CC[C@@]4(C)[C@]3(C)CC[C@@H]12 | inactive
6 | C1CCCNCC1 | inactive
7 | COc1c2ccoc2cc2oc(=O)ccc12 | inactive
8 | CC(=O)Nc1ccc(CC(=O)O)cc1 | inactive
9 | CCCCCCC(=O)O | inactive
10 | CC(=O)OC(C)(C)C1CC=C(C)CC1 (configuration not stated) | inactive
11 | Cc1ccccc1C=O | inactive
12 | NC(=O)NC(N)=O | inactive
13 | Cc1cc(CC(=O)O)n(C)c1C(=O)c1ccc(Cl)cc1 | inactive
14 | C[Si](C)(C)N[Si](C)(C)C | inactive
15 | COc1ccc2cc3[n+](cc2c1OC)CCc1cc2c(cc1-3)OCO2 | inactive
16 | Nc1nc(N)c2nc(-c3ccccc3)c(N)nc2n1 | inactive
17 | Clc1cccc(Cl)c1NC1=NCCN1 | inactive
18 | O=C(O)C1=NN(c2ccc(S(=O)(=O)O)cc2)C(=O)C1 | inactive
19 | N[C@@H](Cc1cc(I)c(Oc2ccc(O)c(I)c2)c(I)c1)C(=O)O | inactive
20 | C=C(CC(=O)O)C(=O)O | inactive
21 | Cc1ccccc1Cl | inactive
22 | CCCCCCCCCCCCCC(=O)O | inactive
